molecular target: Glucocorticoid receptor (Homo sapiens) (UniProt P04150); assay: GR-GFP Redistribution (AID 450;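 active = compounds whose dose series gives a full or clear partial fitted curve of increased nuclear translocation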); conditions: U2OS GR-GFP nuclear translocation, laser cytometry, 2 h
Potency is the fitted concentration of half-maximal effect.

Chain of Glucocorticoid receptor (Homo sapiens) (P04150 whole entry, looked up, the tested form may be a part): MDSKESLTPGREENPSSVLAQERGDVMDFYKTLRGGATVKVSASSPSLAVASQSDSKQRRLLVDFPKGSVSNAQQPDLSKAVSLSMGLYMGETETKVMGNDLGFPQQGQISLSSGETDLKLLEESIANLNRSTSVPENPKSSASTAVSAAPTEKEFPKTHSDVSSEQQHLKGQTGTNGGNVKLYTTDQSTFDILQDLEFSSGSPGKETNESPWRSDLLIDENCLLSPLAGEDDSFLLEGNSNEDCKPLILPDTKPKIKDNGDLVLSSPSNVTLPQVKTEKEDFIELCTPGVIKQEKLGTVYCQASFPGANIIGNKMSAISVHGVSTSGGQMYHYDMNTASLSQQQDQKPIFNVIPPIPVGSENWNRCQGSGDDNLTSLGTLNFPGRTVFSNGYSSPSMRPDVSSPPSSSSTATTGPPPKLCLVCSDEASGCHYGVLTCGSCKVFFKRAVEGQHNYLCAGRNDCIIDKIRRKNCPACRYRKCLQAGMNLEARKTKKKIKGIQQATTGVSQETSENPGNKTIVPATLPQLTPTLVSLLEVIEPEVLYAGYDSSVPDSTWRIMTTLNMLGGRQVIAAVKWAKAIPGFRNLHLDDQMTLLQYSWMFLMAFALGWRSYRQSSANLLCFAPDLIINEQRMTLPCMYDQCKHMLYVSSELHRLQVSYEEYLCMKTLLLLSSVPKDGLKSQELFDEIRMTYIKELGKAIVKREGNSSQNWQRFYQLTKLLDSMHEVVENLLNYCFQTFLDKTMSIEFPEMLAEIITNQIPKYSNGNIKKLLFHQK

Potency, inactive:
Cc1nc2cnc(Oc3cccc(Cl)c3)nc2n(C2CC2)c1=O > 9.22 µM
CNc1ncncc1-c1ccccc1C(F)(F)F > 46 µM
CC(=O)NCCNc1nc(-c2ccc(C(=O)N(C)C)cc2)nc2ccccc12 > 46 µM
COc1ccc(CNc2ccnc(-c3ccc(C(=O)N(C)C)cc3)n2)c(OC)c1 > 46 µM
Clc1ccccc1-c1cc(NCCN2CCOCC2)ncn1 > 46 µM
COc1ccc(CNc2cc(-c3cccnc3)ncn2)c(OC)c1 > 46 µM
CCNc1ncc2nc(-c3ccc(OC)cc3)c(=O)n(CCC#N)c2n1 > 9.22 µM
FC(F)(F)c1ccccc1-c1cncnc1NCc1cccnc1 > 46 µM
COc1ncc2nc(-c3cn(C)c4ccccc34)c(=O)n(C)c2n1 > 9.22 µM
CN(C)C(=O)c1ccc(-c2cncnc2NCc2ccccc2)cc1 > 46 µM
COc1ccc(-n2c(=O)c(CCc3ccccc3)nc3cncnc32)cc1 > 9.22 µM
Cc1nc2cnc(N(C)C)nc2n(-c2ccccc2)c1=O > 46 µM
COc1ccccc1CNc1ncncc1-c1ccc(C(=O)N(C)C)cc1 > 46 µM
COc1ccc(CNc2ncncc2-c2ccccc2C(F)(F)F)c(OC)c1 > 46 µM
COCCn1c(=O)c(-c2cccc(C#N)c2)nc2cnc(N3CCOCC3)nc21 > 9.22 µM
CNc1ncncc1-c1ccccc1C > 46 µM
O=c1cnc2cnc(Oc3ccccc3)nc2n1C1CC1 > 9.22 µM
COCCn1c(=O)c(-c2cccc(C#N)c2)nc2cnc(Oc3ccc(OC)cc3)nc21 > 9.22 µM
O=c1c(-c2ccccc2)nc2cncnc2n1-c1ccccc1 > 9.22 µM
CN(C)C(=O)c1ccc(-c2nccc(N(C)Cc3ccco3)n2)cc1 > 46 µM
CS(=O)(=O)Nc1cccc(-c2cc(NCc3cccs3)ncn2)c1 > 46 µM
COc1ccc(-c2nc3cnc(OC)nc3n(C)c2=O)cc1 > 9.22 µM
c1ccc(CNc2ncncc2-c2cccnc2)cc1 > 46 µM
CN(C)c1ncc2nc(-c3cccs3)c(=O)n(-c3ccccc3)c2n1 > 9.22 µM
Cn1c(=O)c(-c2ccc(Cl)cc2)nc2cnc(OCc3ccccc3)nc21 > 9.22 µM
COc1cccc(Cn2c(=O)c(-c3ccc(Cl)cc3)nc3cnc(N4CCN(C)CC4)nc32)c1 > 9.22 µM
COc1cccc(Cn2c(=O)c(CCc3ccccc3)nc3cncnc32)c1 > 9.22 µM
Cn1c(=O)c(-c2ccccc2)nc2cnc(Nc3ccccc3)nc21 > 9.22 µM
COc1ncc2ncc(=O)n(C3CC3)c2n1 > 9.22 µM
Cc1cnc(CNc2cc(-c3ccccc3C(F)(F)F)ncn2)cn1 > 46 µM
CN(C)C(=O)c1ccc(-c2cncnc2NCc2cccnc2)cc1 > 46 µM
COc1ncc2nc(-c3ccc(F)cc3)c(=O)n(CCc3ccccc3)c2n1 > 9.22 µM
N#Cc1cccc(-c2nccc(-n3ccnc3)n2)c1 > 46 µM
O=c1c(-c2ccccc2)nc2cnc(Oc3cccc(Cl)c3)nc2n1C1CC1 > 9.22 µM
CNc1nc(-c2cccnc2)nc2ccccc12 > 46 µM
Cn1cc(-c2nc3cnc(Oc4ccccc4)nc3n(Cc3cccs3)c2=O)c2ccccc21 > 9.22 µM
COc1cccc(Cn2c(=O)c(-c3ccc(Cl)cc3)nc3cnc(OC)nc32)c1 > 9.22 µM
c1ccc(CNc2ccnc(-c3ccc4c(c3)OCO4)n2)cc1 > 46 µM

molecular target: Glucocorticoid receptor (Homo sapiens) (UniProt P04150); assay: GR-EFC Redistribution (AID 451); conditions: CHO-K1 GR-EFC translocation, beta-gal luminescence, 2 h
How it was run: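 CHO-K1 cells expressing nuclear EA and GR-ED fragments of b-gal; compounds titrated up to 46 uM final, 2 h at 37 C. GR nuclear translocation read as complemented b-gal luminescence after 1 h RT detection.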

Potency, inactive:
Cc1nc2cnc(Oc3cccc(Cl)c3)nc2n(C2CC2)c1=O > 46 µM
CNc1ncncc1-c1ccccc1C(F)(F)F > 46 µM
CC(=O)NCCNc1nc(-c2ccc(C(=O)N(C)C)cc2)nc2ccccc12 > 46 µM
COc1ccc(CNc2ccnc(-c3ccc(C(=O)N(C)C)cc3)n2)c(OC)c1 > 46 µM
Clc1ccccc1-c1cc(NCCN2CCOCC2)ncn1 > 46 µM
COc1ccc(CNc2cc(-c3cccnc3)ncn2)c(OC)c1 > 46 µM
CCNc1ncc2nc(-c3ccc(OC)cc3)c(=O)n(CCC#N)c2n1 > 46 µM
FC(F)(F)c1ccccc1-c1cncnc1NCc1cccnc1 > 46 µM
COc1ncc2nc(-c3cn(C)c4ccccc34)c(=O)n(C)c2n1 > 46 µM
CN(C)C(=O)c1ccc(-c2cncnc2NCc2ccccc2)cc1 > 46 µM
COc1ccc(-n2c(=O)c(CCc3ccccc3)nc3cncnc32)cc1 > 46 µM
Cc1nc2cnc(N(C)C)nc2n(-c2ccccc2)c1=O > 46 µM
COc1ccccc1CNc1ncncc1-c1ccc(C(=O)N(C)C)cc1 > 46 µM
COc1ccc(CNc2ncncc2-c2ccccc2C(F)(F)F)c(OC)c1 > 46 µM
COCCn1c(=O)c(-c2cccc(C#N)c2)nc2cnc(N3CCOCC3)nc21 > 46 µM
CNc1ncncc1-c1ccccc1C > 46 µM
O=c1cnc2cnc(Oc3ccccc3)nc2n1C1CC1 > 46 µM
COCCn1c(=O)c(-c2cccc(C#N)c2)nc2cnc(Oc3ccc(OC)cc3)nc21 > 46 µM
O=c1c(-c2ccccc2)nc2cncnc2n1-c1ccccc1 > 46 µM
CN(C)C(=O)c1ccc(-c2nccc(N(C)Cc3ccco3)n2)cc1 > 46 µM
COc1c(O)cc2oc3cc(O)c(CC=C(C)C)c(O)c3c(=O)c2c1CC=C(C)C > 20.6 µM
CS(=O)(=O)Nc1cccc(-c2cc(NCc3cccs3)ncn2)c1 > 46 µM
COc1ccc(-c2nc3cnc(OC)nc3n(C)c2=O)cc1 > 46 µM
c1ccc(CNc2ncncc2-c2cccnc2)cc1 > 46 µM
CN(C)c1ncc2nc(-c3cccs3)c(=O)n(-c3ccccc3)c2n1 > 46 µM
Cn1c(=O)c(-c2ccc(Cl)cc2)nc2cnc(OCc3ccccc3)nc21 > 46 µM
COc1cccc(Cn2c(=O)c(-c3ccc(Cl)cc3)nc3cnc(N4CCN(C)CC4)nc32)c1 > 46 µM
COc1cccc(Cn2c(=O)c(CCc3ccccc3)nc3cncnc32)c1 > 46 µM
Cn1c(=O)c(-c2ccccc2)nc2cnc(Nc3ccccc3)nc21 > 46 µM
COc1ncc2ncc(=O)n(C3CC3)c2n1 > 46 µM
Cc1cnc(CNc2cc(-c3ccccc3C(F)(F)F)ncn2)cn1 > 46 µM
CN(C)C(=O)c1ccc(-c2cncnc2NCc2cccnc2)cc1 > 46 µM
COc1ncc2nc(-c3ccc(F)cc3)c(=O)n(CCc3ccccc3)c2n1 > 46 µM
N#Cc1cccc(-c2nccc(-n3ccnc3)n2)c1 > 46 µM
O=c1c(-c2ccccc2)nc2cnc(Oc3cccc(Cl)c3)nc2n1C1CC1 > 46 µM
CNc1nc(-c2cccnc2)nc2ccccc12 > 46 µM
Cn1cc(-c2nc3cnc(Oc4ccccc4)nc3n(Cc3cccs3)c2=O)c2ccccc21 > 46 µM
COc1cccc(Cn2c(=O)c(-c3ccc(Cl)cc3)nc3cnc(OC)nc32)c1 > 46 µM
c1ccc(CNc2ccnc(-c3ccc4c(c3)OCO4)n2)cc1 > 46 µM

Source: PubChem BioAssay (NCATS)
